assay: growth of efflux-deficient E. coli DRC39 – strain DRC39, OD650, 24 h, E. coli filamentation inducers, primary screen (AID 1178);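 note: growth measured as culture turbidity by optical density at 650 nm; test concentration not given here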; conditions: E. coli DRC39 acrAB, higher = more signal, called active from +8 up or from −8 down

z-score, inactive:
COc1cc(OC)c(C(O)C2C=CC3C(=O)NC(=O)C3N2Nc2ccccn2)cc1Br (stereo unspecified) -0.0857, C=CCNC(=O)[C@@H]1[C@H]2C(=O)O[C@H](c3ccccc3)[C@H](c3ccccc3)N2[C@H](c2ccc(OCCO)cc2)[C@@]12C(=O)N(C(=O)OCCOC)c1ccc(C#CCC(C(=O)OC)C(=O)OC)cc12 0.854, COC(=O)c1c(CC[C@@H](CO)NC(=O)NCCc2c[nH]c3ccccc23)oc(C(=O)Cc2ccccc2)c1C(=O)OC 1.04, O=C(O)[C@H](Cc1ccccc1)n1cc(-c2ccccc2)nn1 -0.0353, CC(C)NC(=O)[C@@]1(Cc2ccccc2I)c2ccccc2C(=O)N(Cc2ccccc2Cl)[C@H]1c1ccc(CO)cc1 0.107, CC(C)=CCCC(C)=CC(O)C1C=CC2C(=O)N(c3ccccc3)C(=O)C2N1Nc1ccc(C(C)C)cc1 (stereo unspecified) -0.427, [N-]=[N+]=NCc1ccccc1[C@H]1OC(c2ccc(OCCCO)cc2)=N[C@@]1(Cc1ccccc1)C(=O)N1CCCCC1 1.29, CC(C)N1CC=CC23O[C@@H]4C=CCOC(=O)[C@@H]4[C@H]2C(=O)N(CCCCCO)[C@@H]3C1=O (stereo partly specified) 0.319, CCOC(=O)[C@H]1C/C=C/C[C@H](C(=O)OCC)C(=O)O[C@H]2[C@@H](OC)O[C@H](CO)[C@@H](OC(=O)c3ccc(Br)cc3)[C@@H]2OC1=O 0.612, O=C(O)[C@H]1C[C@H]2C(=O)N3CCC[C@H]3C(=O)N2[C@H]1c1ccc(O)cc1 0.408, [N-]=[N+]=Nc1ccccc1C[C@@]1(C(=O)N2CCCCC2)N=C(c2ccc(OCCCO)cc2)O[C@@H]1c1ccccc1N=[N+]=[N-] 0.472, CCOC(=O)C1=CC[C@@H](c2ccccc2)N(S(=O)(=O)c2ccc(C)cc2)[C@H]1c1ccc(CC)cc1 -0.692, O=C1[C@H]2C=C(Br)[C@H](C[C@@H]2OCCCCCCO)[C@@]12CO2 -0.748, COc1cc2c(cc1O)C(c1cccs1)N(Cc1ccc([N+](=O)[O-])o1)CC2 (stereo unspecified) -0.107, CCCNC(=O)[C@@]1(Sc2ccc(C)cc2)CC(=O)N(Cc2ccccc2C(F)(F)F)[C@@H]1c1ccc(CO)cc1I 0.044, O=C1OCCC=C[C@H]2OC34C=CCN(Cn5nnc6ccccc65)C(=O)[C@H]3N(CCO)C(=O)[C@@H]4C12 (stereo partly specified) -0.0287, C=CCNC(=O)[C@@H]1[C@H]2C(=O)O[C@H](c3ccccc3)[C@H](c3ccccc3)N2[C@H](c2ccc(OCCO)cc2)[C@@]12C(=O)N(C(=O)OCCOC)c1ccc(C#CCNC(N)=O)cc12 0.589, CCCC1(C(=O)OC)C=C2C(=C(c3ccccc3)C(=O)C2C)CN1 (stereo unspecified) -0.0785, O=C1O[C@@H](c2ccccc2)[C@@H](c2ccccc2)N2[C@@H](c3ccc(OCCO)cc3)[C@]3(C(=O)Nc4ccc(C#CCCO)cc43)[C@@H](C(=O)NC[C@H](O)c3ccccc3)[C@H]12 0.968, COc1ccc(CCNC(=O)[C@@]2(c3ccc([N+](=O)[O-])cc3)CC(=O)N(CC34CC5CC(CC(C5)C3)C4)[C@@H]2c2ccc(CO)cc2I)cc1 0.0777, COc1ccc([C@H]2C[C@H]3C(Br)=C[C@@]2(CO)C(=O)[C@]32CO2)cc1 -0.0919, O=C(NC1CC1)[C@@H]1c2ccccc2C(=O)N(Cc2cc(F)cc(C(F)(F)F)c2)[C@H]1c1ccc(CO)cc1 0.678, COC(=O)[C@@]1(Cc2ccc(OC)cc2)[C@H]2c3cc(C(=O)N4CCCC4)n(CCCNc4ncc(C(F)(F)F)cc4Cl)c3C[C@H]2CN1C(=O)c1ccccc1 -0.0379, CO[C@H]1O[C@H](CO)[C@@H](OC(=O)Nc2ccc(Oc3ccccc3)cc2)[C@H](OC(=O)Nc2ccc3c(c2)OCO3)[C@@H]1OC(=O)Nc1ccc2c(c1)OCO2 0.759, C=C(CCCC)/C(=C/C[C@H](OC(C)=O)c1ccccc1OCCO)c1cnc2ccccc2c1 -0.709, CC(C)(C)OC(=O)CC[C@@]1(C(=O)N2CCCCC2)N=C(c2ccc(OCCCO)cc2)O[C@@H]1c1ccccc1 -0.174, O=C(CS)NCCCCCNC(=O)[C@@H]1C[C@@H]2C(=O)NCC(=O)N2[C@@H]1c1ccc(O)cc1 -0.401, CCCCN1CC=CC23O[C@@H]4/C=C\CCCOC(=O)C4[C@H]2C(=O)N(CCCCCO)[C@@H]3C1=O (stereo partly specified) 0.0497, COc1ccc(C(=O)Nc2cccc(CN3C(=O)[C@]4(O[C@H](CCn5cc(CCO)nn5)[C@@H]([Si](C)(C)c5ccc(OC)cc5)[C@@H]4C)c4ccccc43)c2)cc1 0.216, Cc1ccc(S[C@]2(C(=O)NCC(C)C)CC(=O)N(Cc3cc(C(F)(F)F)cc(C(F)(F)F)c3)[C@@H]2c2ccc(CO)cc2)cc1 -0.995, [N-]=[N+]=NCc1ccccc1[C@@H]1OC(c2ccc(OCCCO)cc2)=N[C@]1(CCS(=O)(=O)c1ccccc1)C(=O)N1CCOCC1 2.84, CS(=O)(=O)CCOC(=O)C1=CC(CCCO)=CC(C2CC2)N(Cc2cc3c(cc2Br)OCO3)C=C1C(=O)OCCS(C)(=O)=O (stereo unspecified) 1.17, C=CC[C@]12N=C(c3ccc(OCCCO)cc3)O[C@H]1c1ccccc1N(CCS(=O)(=O)c1ccccc1)C2=O 0.611, CC1CC/C=C\[C@H]2OC34C=CCN(Cn5nnc6ccccc65)C(=O)[C@H]3N(CCCCCO)C(=O)[C@@H]4C2C(=O)O1 (stereo partly specified) 0.67, C#CCN(C/C=C/c1ccccc1)[C@H](CO)c1ccccc1 -0.338, O=C1N(CCS(=O)(=O)c2ccccc2)c2ccccc2[C@@H]2OC(c3ccc(OCCCO)cc3)=N[C@]12Cc1ccccc1 1.11

Reference: PubChem BioAssay
